In all, about 3,600 compounds were measured (“viability index relative to DMSO control”: median about 0.81, lowest 2% from about 0.13 on). The sample as a whole holds a higher share of the lowest values than the screen did.
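Further: Saponin-lysis sexual stage assay in serum-free medium: MitoTracker Red CMXRos staining plus saponin, high-content imaging, particle count per well divided by plate mean of DMSO wells.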

The subject of the assay is Plasmodium falciparum NF54 stage V gametocytes. Nature of the assay: viability index relative to DMSO control (fraction); higher = less gametocyte killing. The following applies: 1.25 µM, incubation time: 72 h.
Regarding `CCC(CC)=NNC(=O)C(=O)NC1CCCCC1`, the viability index was 1.13.
In the case of `CN(C)CCNc1cc(-c2ccc3ccccc3c2)nc2ccccc12`, the viability index was 0.0331.
The compound `c1ccc2c(c1)ccc1cc3cccc[n+]3cc12` gave a viability index of 0.0821.
The same measure for `C1=C(c2ccccc2)CCN(c2ncnc3c2nc2n3CCCCC2)C1`: 0.916.
The same measure for `C[n+]1ccccc1C=Cc1cc(Br)ccc1O`: 0.819; for `CC(=O)Nc1ccc(-c2nc3c4ccccc4c4ccc(I)cc4c3[nH]2)cc1`: 0.762.
The same measure for `Cc1oc2c(c1C(=O)NCCCn1ccnc1)C(=O)c1ccccc1C2=O`: 0.0826.
`CC1CCN(c2nncc3ccccc23)CC1` gave a viability index of 0.777.
The same measure for `C=CCOC(=O)C1=C(C)N2CCSC2=C(C#N)C1c1ccco1` (stereo unspecified): 1.13; for `COc1cc(OC)c(NC(=O)C2c3ccccc3C(=O)N(C)C2c2cccs2)cc1Cl` (stereo unspecified): 0.546.
The same measure for `Cc1ccc(-c2nc3cc(NC(=O)c4ccc(Cl)cc4Cl)ccc3o2)cc1`: 1.32.
Compound `CCOC(=O)c1c(NC(=O)CSc2nnc(CNC(=O)c3ccc(C)c(C)c3)n2C2CCCCC2)sc2c1CCC2` returned a viability index of 0.784.
Take `CC(=O)N(C1=C(N2CCOCC2)C(=O)c2ccccc2C1=O)c1cc(C)cc(C)c1`: the viability index worked out at 0.0695.
The same measure for `CCOC(=O)C1CCCN(C(=O)c2c(C)oc3c2C(=O)c2ccccc2C3=O)C1` (stereo unspecified): 0.726.
The same measure for `CC12C(=O)N(c3cccc(C(=O)O)c3)C(=O)C1C1c3ccccc3C2c2ccccc21` (stereo unspecified): 1.15; for `Brc1ccc2[nH]c3nc4ccccc4nc3c2c1`: 0.699; for `O=C(NCc1ccccc1)C(c1ccc(F)cc1)N(Cc1ccco1)C(=O)c1cnccn1` (stereo unspecified): 0.72.
With `O=[N+]([O-])c1ccc(N2CCCN(C(=S)Nc3ccccc3)CC2)nc1`, the viability index worked out at 0.0788.
Consider `COc1ccc(NC(=O)NCc2cccn2Cc2ccc(F)cc2)cc1OC`, for which the viability index is 0.952.
Turning to `CC(=O)NC1=NN(C(C)=O)C(c2ccc(Br)cc2)S1` (stereo unspecified), the viability index stood at 0.944.
The same measure for `CC1CCN(C(=O)C(C)N(c2ccccc2)S(C)(=O)=O)CC1` (stereo unspecified): 0.917; for `COc1cnc(-c2ccccn2)nc1NC(C)C`: 0.0307; for `N#Cc1c(-c2ccccc2)cc(N2CCN(C3CCCCC3)CC2)n2c1nc1ccccc12`: 0.822.
The same measure for `CC(=O)N(C1=C(N2CCOCC2)C(=O)c2ccccc2C1=O)c1cccc(Cl)c1`: 0.0385; for `CSc1ccc(C=CC(=O)NC(=O)c2ccccc2O)cc1`: 0.661.
Compound `O=C(Nc1ccc(-n2cnnn2)cc1)C1CCN(Cc2cc3ccccc3o2)CC1` displayed a viability index of 0.942.
The same measure for `CC(=O)N(C1=C(N(C)C)C(=O)c2ccccc2C1=O)c1cccc(Cl)c1`: 0.
The same measure for `Oc1c(C(Nc2ccccn2)c2ccc(Br)cc2)ccc2cccnc12` (stereo unspecified): 1.1; for `CCOc1ccc(CCN2C(=S)N(c3cccc(C(F)(F)F)c3)C(=O)C2CC(=O)Nc2ccc(C(=O)OC)cc2)cc1OCC` (stereo unspecified): 0.582.
The same measure for `CCC(=O)NCc1nnc(SCc2cccc(C(F)(F)F)c2)n1-c1cccc(OC)c1`: 0.865; for `CC(C)Nc1nc(-c2cccnc2)nc2ccccc12`: 1.12; for `CC(C)(C)CC(C)(C)c1ccc(O)c(CN2CCN(CCC#N)CC2)c1`: 0.735.
`COc1ccc(S(=O)(=O)N=C2C=C(Nc3ccccc3)C(=O)c3ccccc32)cc1`: the viability index was found to be 0.232.
The same measure for `C=CCN1C(=O)C(=C2Sc3ccc(OC)cc3N2C)SC1=Nc1ccccc1-c1ccccc1`: 0.448.
The same measure for `CCCCCOC(=O)C1=C(C)NC2=C(C(=O)CC(C)(C)C2)C1c1ccncc1` (stereo unspecified): 0.891.
`COc1ccc(C(OCCS(=O)(=O)CCO)(c2ccccc2)c2ccc(OC)cc2)cc1` registered a viability index of 0.0248.
In turn, `COc1cc(Nc2cncc(-c3ccncc3)n2)cc(OC)c1OC` registered a viability index of 0.524.
As to `Fc1cccc2sc(Nc3nc(-c4ccccn4)cs3)nc12`, the viability index amounted to 0.322.
The same measure for `O=C(Nc1nc(-c2ccccn2)cs1)c1ccc(Oc2ccc(C(=O)Nc3nc(-c4ccccn4)cs3)cc2)cc1`: 0.00826.
The same measure for `COc1ccc2nc(Nc3nc(-c4ccccn4)cs3)sc2c1`: 0.331; for `CCN(CC)S(=O)(=O)c1ccc2[nH]cc(C(=O)NCCCN3CCN(c4ccc(OC)cc4)CC3)c(=O)c2c1`: 1.14; for `CN(C)CCNc1cc(-c2ccccc2)nc2ccccc12`: 0.909.
`Oc1ccc(-c2cncnc2)cc1CNC1CCN(Cc2ccccc2)CC1`: the viability index was determined as 1.
The compound `COc1cccc(OC)c1C(=O)Nc1cc(C(F)(F)F)ccc1Cl` registered a viability index of 0.971.
The same measure for `CCOc1ccc2nc(C)cc(Nc3ccc(C)c(Cl)c3)c2c1`: 0.852; for `COc1cc2nc(N3CCN(c4nc(N)c5cc(OC)c(OC)cc5n4)CC3)nc(N)c2cc1OC`: 0.0192; for `N#CC(=CC=Cc1ccc([N+](=O)[O-])o1)c1nc2ccccc2[nH]1`: 0.0143.
The same measure for `COC1=C(Nc2cccc(C(F)(F)F)c2)C(=O)c2ccccc2C1=O`: 0.606.
The compound `CCOc1ccc2nc3cc(NCc4ccco4)ccc3c(N)c2c1` showed a viability index of 0.775.
In turn, `CC(C)(C)c1ccc(Cn2nnc3c(O)nc(C4CCN(C(=O)c5ccccc5)CC4)nc32)cc1` came in with a viability index of 0.736.
The same measure for `Cc1oc2c(c1C(=O)N1CCN(C)CC1)C(=O)c1ccccc1C2=O`: 0.43; for `CC1(C)C2CCC(C2)C1(C)NC(=S)NN=Cc1ccccn1` (stereo unspecified): 0.0373.
For the compound `O=C1OC(c2ccccc2)=NC1=C(Cl)Cl`, the viability index is 1.1.
The same measure for `Oc1ccc2ccccc2c1CNc1nc2ccccc2[nH]1`: 0.865; for `O=C(O)c1ccc(S(=O)(=O)c2ccc3c(c2)C(=O)N(c2ccc(Sc4ccc([N+](=O)[O-])cc4)cc2)C3=O)cc1`: 0.887; for `Cc1oc2c(c1C(=O)NC1CCS(=O)(=O)C1)C(=O)c1ccccc1C2=O` (stereo unspecified): 0.0502.
The same measure for `O=C(Nc1ccc(-c2nc3cc(NC(=O)C(c4ccccc4)c4ccccc4)ccc3[nH]2)cc1)C(c1ccccc1)c1ccccc1`: 0.908; for `CCOc1ccc(C=C(C#N)c2nc3ccccc3[nH]2)cc1OC`: 0.837.
The same measure for `CC(C)NCC(O)Cn1c2ccc(Cl)cc2c2cc(Cl)ccc21` (stereo unspecified): 0.419; for `Cc1ccnc(Nc2nc(-c3c(C)nc4sccn34)cs2)c1`: 0.822.
Compound `COc1cncc(-c2cncc(-c3ccc(Oc4ccccc4)cc3)n2)c1` had a viability index of 0.899.
The same measure for `CCC(C)NCC(O)(c1ccc(Cl)cc1)c1ccc(Cl)cc1` (stereo unspecified): 0.699.
The same measure for `Cc1ccc2c(c1)C(C)(c1ccc(Cl)cc1)CC(C)(C)N2C(=O)COc1ccc2ccccc2c1` (stereo unspecified): 0.826; for `CCSC(Cl)=C(NC(=O)c1ccccc1)[P+](c1ccccc1)(c1ccccc1)c1ccccc1`: 0.0362.
The same measure for `O=C(Nc1ccc(F)c(F)c1)c1ccccc1[N+](=O)[O-]`: 1.03; for `CCN(CC)CCNc1ccc(Nc2ccnc3cc4ccccc4cc23)cc1`: 0.423; for `COCCCNC(=O)C=Cc1ccc(C(C)C)cc1`: 0.976.
For the compound `CCOC(=O)c1nnn(-c2nonc2N)c1-c1ccc(Br)cc1`, the viability index amounted to 0.676.
The same measure for `COc1cc2c(-c3cc(Br)ccc3O)nc3c(c(Cc4ccccc4)nn3-c3ccccc3)c2cc1OC`: 0.595; for `COc1ccccc1NC(=O)C(=O)NCCc1ccc(OC)c(OC)c1`: 0.413; for `CC(=O)N(C1=C(N2CCOCC2)C(=O)c2ccccc2C1=O)c1ccc(Br)cc1`: 0.408.
Regarding `Cc1cc(Nc2ccc(O)cc2)nc2cccc(O)c12`, the viability index stood at 0.735.
`COc1ccc(S(=O)(=O)N=C2C=C(Nc3ccccc3OC)C(=O)c3ccccc32)cc1`: the viability index amounted to 0.0579.
Consider `CCOC(=O)c1oc2cc(O)c(CC)cc2c(=O)c1-c1ccc2c(c1)OCO2`, for which the viability index was 1.09.
`O=C(Nc1ccc(O)cc1)c1cccc(S(=O)(=O)N2CCCCC2)c1`: the viability index stood at 1.03.
The same measure for `Cc1ccc(N2C(N)=NC(N)=NC2(C)C)cc1`: 0.985.
Compound `CCN1C(=Cc2sc3ccccc3[n+]2C)C=Cc2ccc(C)cc21` registered a viability index of 0.51.
The same measure for `Cc1ccc(NC(=O)c2ccc(NCCCN3CCCCCC3)c([N+](=O)[O-])c2)cc1F`: 1.51; for `Cc1oc2c(c1C(=O)NCC1CCCO1)C(=O)c1ccccc1C2=O` (stereo unspecified): 0.195; for `NC(=S)NN=Cc1cc([N+](=O)[O-])ccc1O`: 0.176.
The same measure for `FC(F)(F)c1ccc(Nc2nnnc3ccccc23)cc1`: 1.04.
In turn, `COc1cccc(CNc2cc(C(=O)NCCNC(C)=O)cc(S(=O)(=O)N(C)C)c2)c1OC` yielded a viability index of 1.32.
Compound `O=C(C=Cc1ccccc1)Nc1ccc(-c2nc3cc(NC(=O)C=Cc4ccccc4)ccc3[nH]2)cc1` came in with a viability index of 0.11.
In turn, `Oc1c(CN2CCN(Cc3ccc4cccnc4c3O)CC2)ccc2cccnc12` displayed a viability index of 0.601.
The same measure for `CN(C)CCNc1c2c(nc3ccccc13)CCC2`: 0.953; for `CCN1CCC(NC2CCCc3c2[nH]c2ccc([N+](=O)[O-])cc32)CC1` (stereo unspecified): 1.07; for `Cc1ccc(-c2nc3cc(NC(=O)c4ccc([N+](=O)[O-])o4)ccc3o2)cc1Br`: 0.0755.
Consider `Cc1cc(NCCCN(C)C)c2ccccc2n1`, for which the viability index stood at 0.888.
Compound `CC(=O)N(C1=C(N2CCN(C)CC2)C(=O)c2ccccc2C1=O)c1cc(C)cc(C)c1` showed a viability index of 0.521.
The same measure for `CC(=O)N(C1=C(N2CCCC2)C(=O)c2ccccc2C1=O)c1ccc(F)cc1`: 1.
The same measure for `O=C(Nc1ccc(-c2nc3ccccc3[nH]2)cc1)c1cccc(C(=O)Nc2ccc(-c3nc4ccccc4[nH]3)cc2)n1`: 0.0331; for `O=C(O)CCNc1ccccc1[N+](=O)[O-]`: 0.971; for `COc1ccccc1NC1=CC(=NS(=O)(=O)c2ccc(F)cc2)c2ccccc2C1=O`: 0.189.
The same measure for `CN1C(=O)N(C)C2(c3ccccc3)NN3C(=NC12c1ccccc1)SC1=C3C(=O)c2ccccc2C1=O` (stereo unspecified): 0.0309; for `N#Cc1cc2nc3c(nc2cc1C#N)-c1ccccc1C3=O`: 0.0308; for `COc1ccc(Cl)cc1NC(=O)C1c2ccccc2C(=O)N(CC(C)C)C1c1cccs1` (stereo unspecified): 0.426.
